# Screening results: PubChem, National Center for Advancing Translational Sciences (NCATS)
# This excerpt belongs to a sample that is enriched for hits.
# Pf Dd2 inh: blocks in vitro growth of P. falciparum Dd2; P. falciparum Dd2 growth, SYBR Green, 72 h; Potency, µM (series often up to 28.9 µM), inactives show top-dose activity, negative = inhibition, hits mostly inhibitors; 120,000 tested, 4.3% active; AID 1347417; active = well fitted inhibition curve with a large enough effect;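 also: plate controls were DMSO vehicle for no effect and reference drug for full effect; nearly all actives have a fitted effect of over 65% in size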
#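 Readout: SYBR Green fluorescence, 485 nm excitation, 535 nm emission, after ~16 h lysis at 37C. Before that, Dd2-infected red cells (2.5% hematocrit) grew 72 h with compound, 29 uM top final concentration.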
# * marks the source's active call; other numbers are inactive results; i = inactive; [ ] = another dose, or the depositor's remark. Potency is read from the fitted curve at half-maximal effect.
SMILES,Pf Dd2 inh
O=C(c1ccsc1)N1CC2CC(C1)[C@H]1CCCC(=O)N1C2 (stereo partly specified),-0.4%
COc1ccc([C@H]2C[C@@H](O)[C@@H](O)[C@@H]2NS(=O)(=O)c2ccccc2)cc1,-4.7%[44.1 µM]
CC(C)(C)CC(=O)NC[C@H]1OC[C@@H](NC2CCCC2)[C@@H]1O,i
O=C(c1nnc(CN2CCOCC2)n1Cc1ccccc1)N1CCC[C@@H]1c1ccc(Br)cc1,i
CC(=O)NC1(C)CCCN(Cc2ccc(Oc3ccccc3)cc2)C1 (stereo unspecified),i
COc1ccc(C2Cn3nnc(C(=O)N4CCC(C(=O)NC5CCCCCCC5)CC4)c3CO2)cc1 (stereo unspecified),-17.4%
O=S1(=O)c2ccccc2N(Cc2ccccc2)c2ccccc21,i
CN(C)C(=O)CCC(=O)N1CCN(Cc2ccccc2)CC(O)C1 (stereo unspecified),10.5%
CCC(C)C(=O)NC1CCN(c2cnn(CCOC)c(=O)c2)CC1 (stereo unspecified),33.0%
CC1CCN(C(=O)CC(c2ccc(Cl)cc2)c2cn(C)c3ccccc23)CC1 (stereo unspecified),7.94µM*
O=C(O)C1(c2ccccc2)CCN(S(=O)(=O)c2cccc(C(F)(F)F)c2)CC1,5.9%
Cc1nc(N2CCC(NC(=O)c3nccc4ccccc34)CC2)cc(C(F)(F)F)n1,-16.7%
COc1ccc(NC(=O)CSC2=Nc3ccccc3C3=NC(CCC(=O)NC4CCCCC4)C(=O)N23)cc1 (stereo unspecified),43.8%
CCc1cccc(C)c1Nc1c(-c2ccc(F)cc2)nc2sccn12,-26.7%
Cc1ccc(NC(=O)Nc2nnc(N(C)Cc3ccccc3)s2)c(C)c1,-23.3%
CCOc1ccc(CN2CCC(N(C(=O)CC)C3CCOCC3)CC2)cc1,i
Cc1cccc(S(=O)(=O)c2cn(C)c3cc(N4CCN(c5ccccc5)CC4)c(F)cc3c2=O)c1,40.8%
COCCNC(=O)c1nc2sccn2c1Br,0.6%[44.1 µM]
COCCN1CCCCCC(O)c2cc(C(=O)NCCN3CCOCC3)ccc21 (stereo unspecified),2.4%
CN(C(=O)Cn1cccc1-c1nc(-c2ccccc2)no1)c1ccc(F)cc1,i
COc1ccc(-c2nc(-c3nnn4c3COC(c3ccccc3Cl)C4)no2)cc1F (stereo unspecified),i
COc1cccc(S(=O)(=O)N2CCC(Cc3nncn3C)C2)c1 (stereo unspecified),31.8%
CCc1ccc(CNC(=O)c2cc3n(n2)CC(c2ccc4c(c2)OCO4)OC3)cc1 (stereo unspecified),i
Cc1nc(-c2ccccc2)sc1-c1ccc(SCC(=O)NCc2ccc(Cl)cc2)nn1,11.4%
COc1ccc(-c2ccc3nc(-c4cccc(F)c4)oc3c2)c(OC)c1OC,i
SMILES,Pf Dd2 inh
O=C(c1ccc(C(F)(F)F)cc1)N1CCC(N2CCCS2(=O)=O)CC1,7.6%
CCOC(=O)N1CCc2c(sc3c2c(=O)n(Cc2ccccc2)c(=O)n3Cc2c(F)cccc2Cl)C1,3.16µM*
CCc1ccc(NC(=O)C2CCCN(c3nnc(C)c4c(C)n(-c5ccccc5)nc34)C2)cc1 (stereo unspecified),15.9%
COC(=O)N1CCC(c2nn(-c3ccc(OC)cc3)c(=O)[nH]2)CC1,i
Cc1noc2c(NC3CCN(C)CC3)cc(-c3ccc(F)cc3)nc12,i
Cc1nn(-c2ccc(C(C)C)cc2)c(C)c1[C@@H]1C=C[C@@H](NC(=O)NC2CCCCC2)C1,10µM*
C[C@@H]1CN(c2ccc(C#N)cn2)C[C@@]1(O)C1CC1,-7.2%
Cc1ccccc1Oc1ncccc1CNCc1cccc(O)c1,12.6µM*
Clc1ccc(Nc2nc(-c3ccccc3)c3cc(Cl)ccc3n2)cc1,i
CN(C)C[C@H]1O[C@H](Cc2cc(CN3CCOCC3)on2)CC[C@@H]1O,0.9%[44.1 µM]
COc1ccc(Cn2c(C(=O)O)c(CNCCc3cc(OC)ccc3OC)c3ccc(C)cc32)cc1,8.91µM*
C[S+](=O)([O-])c1ccc(-c2cc(-c3cccnc3)c3cncn3c2)cc1,i
O=C1c2cc(N3CCOCC3)nc(-c3cccc(O)c3)c2CN1CC(F)(F)F,2.82µM*
COc1ccc(-c2cc(-c3cccc(O)c3)cn3cncc23)cc1,1.26µM*
O=C(Nc1ccc2c(c1)CN(Cc1ccc(Cl)cc1)C(=O)CO2)c1ccc(F)cc1F,i
Cc1nn(-c2ccc(C(C)C)cc2)c(C)c1[C@@H]1C=C[C@@H](NCc2cccc(C#N)c2)C1,4.47µM*
CCN1c2cc(C(=O)N3CCN(c4ccccc4F)CC3)ccc2C(=O)N2CCCCC21 (stereo unspecified),i
CCOC1CCOC2(CCN(C(=O)c3ccn(CC)n3)CC2)C1 (stereo unspecified),41.3%
O=C(CCC1N=C2c3ccccc3N=C(SCc3cccc(Cl)c3)N2C1=O)N1CCN(c2ccccc2)CC1 (stereo unspecified),11.2µM*
Cc1noc(C)c1-c1cnc(Nc2ccc(Cl)cn2)c2c1CCO2,-15.9%[44.1 µM]
O=S(=O)(c1cccnc1)N1CC(c2noc(C3CCCN3CC3CC3)n2)C1 (stereo unspecified),6.31µM*
